Compound activity as filed in PubChem BioAssay.
CRFBP-R2 block: antagonists of CRF-binding protein/CRF-R2 receptor complex; inhibition, % at 11.8 µM; hit rate 0.59% among 350,000; AID 588475; HEK293 CRF-R2/CRF-BP, CRF-induced calcium fluorescence;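 active means inhibition of the ligand-induced calcium signal above about 50% at the single tested concentration, limit read from the data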
MLLE-PAM2 inh: inhibitors of microRNA-mediated deadenylation, human PABP1 MLLE binding; P11940; GST-MLLE / FITC-PAM2 fluorescence polarization; inhibition, % at 20 µM; hit rate 0.36% among 360,000; in the data active means inhibition above about 35%, passing the limit was not always enough
eIF4H FP inh: inhibitors of RNA binding by human eIF4H; inhibition, % at 35 µM; Q15056; hit rate 0.94% among 290,000; eIF4H fluorescence polarization binding assay;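 further: calls also rest on retests at 20 µM and on dose response follow-up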
PABP polyA inh: PABP-poly(A) binding inhibition; hit rate 1% among 290,000; P11940; PABP-poly(A) RNA binding, fluorescence polarization; inhibition, % at 35 µM;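 further: calls also rest on retests at 20 µM and on dose response follow-up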
PHOSPHO1 inh: blocks human PHOSPHO1 phosphatase activity. Q8TCT1. recombinant PHOSPHO1, absorbance phosphatase assay. inhibition, % at 13.3 µM. hit rate 1.1% among 290,000. AID 1565; in the data active means inhibition above about 60%
Target sequence (Q8TCT1 whole entry, looked up): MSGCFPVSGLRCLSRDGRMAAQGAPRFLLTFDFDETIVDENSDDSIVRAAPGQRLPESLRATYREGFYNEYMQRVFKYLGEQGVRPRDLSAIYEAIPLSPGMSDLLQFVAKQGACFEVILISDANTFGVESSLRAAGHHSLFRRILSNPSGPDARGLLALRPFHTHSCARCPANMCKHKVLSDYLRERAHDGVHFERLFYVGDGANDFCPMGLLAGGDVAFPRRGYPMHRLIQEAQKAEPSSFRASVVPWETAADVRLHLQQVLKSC
Of the large screens only hits and unclear results are named; the others gave an inactive call. In the library only some 2.6% were active in any assay of this set; here they are far more common. Unless noted, how the calls were made is not given here.

CC(C)n1ncc2c(C(=O)Nc3cccc(S(=O)(=O)N(C)C)c3)cc(C3CC3)nc21	none (no result: eIF4H FP inh, PABP polyA inh, PHOSPHO1 inh)
COc1cccc(C(=O)Nc2cccc3c2ccc2cccn23)c1	none
Cc1ccc(C(=O)ONc2ccc(N=NC(=O)c3ccccc3O)cc2)cc1	PHOSPHO1 inh 68.8
COc1cc(/C=C2/C(C)=C(C#N)c3nc(N)c(C#N)c(C)c32)ccc1OCC(=O)O	none (no result: MLLE-PAM2 inh)
Cc1[nH]c(=O)nc(SCc2cccc(Cl)c2)c1C#N	none
CCOC(=S)SCc1cn2cccc(C)c2n1	MLLE-PAM2 inh 39
CCn1c(C)cc(/C=C2\NC(=O)N(Cc3ccccc3)C2=O)c1C	PHOSPHO1 inh 69.6
CC[C@]12c3[nH]c4cc(CCC(=O)N(C)C)ccc4c3CCN1C(=O)[C@@H](CC(=O)NCCc1ccccn1)C[C@@H]2C(=O)N1CCN(C(=O)C2CC2)CC1	none (no result: eIF4H FP inh, PABP polyA inh, PHOSPHO1 inh)
CCCCOC1(c2ccccc2)NC(=S)NN=C1c1ccccc1 (stereo not drawn)	PHOSPHO1 inh 71.3 (no result: CRFBP-R2 block, MLLE-PAM2 inh)
O=C(CNCc1ccccn1)Nc1cc(S(=O)(=O)N2CCCCC2)ccc1Cl	none
O=C(OCc1ccc([N+](=O)[O-])cc1)C1CC(=O)N(c2ccccc2)C1 (stereo not drawn)	none
Cc1ccc([N+](=O)[O-])c(-c2n[nH]c(=S)n2-c2cccc(Cl)c2)c1	PHOSPHO1 inh 88.2
Cc1cnc(CNC(=O)c2csc([C@H]3C[C@H](O)[C@@H](CO)O3)n2)cn1	none (no result: CRFBP-R2 block, eIF4H FP inh, PABP polyA inh, PHOSPHO1 inh)
Nc1nc(SCC(=O)C23CC4CC(CC(C4)C2)C3)n[nH]1	PHOSPHO1 inh 88
Cc1nc2ccc(Br)cc2c2c1CC(CO)O2 (stereo not drawn)	none
CS(=O)(=O)N1CCN(C(=S)NCc2ccc(F)cc2)CC1	none
CCOC(=O)c1c(OCC)[nH]c2c1cc(O)c1ccccc12	eIF4H FP inh 72, PABP polyA inh 109, PHOSPHO1 inh 67
O=c1/c(=C/c2ccccn2)sc2nc3ccccc3n12	eIF4H FP inh inconclusive, PABP polyA inh inconclusive
O=C(c1cccc(NS(=O)(=O)c2ccccc2)c1)N1CCCC1	none
CCCC(=O)NC1=C(Cl)C(=O)c2ccccc2C1=O	MLLE-PAM2 inh 41.5 (no result: eIF4H FP inh, PABP polyA inh, PHOSPHO1 inh)
Cc1ccc(NC(=O)Cn2c(=O)cnc3ccccc32)cc1S(=O)(=O)N1CCCCC1	none (no result: eIF4H FP inh, PABP polyA inh, PHOSPHO1 inh)
CC(C)c1ccc(NC(=S)N2CCCC(c3ccc(F)cc3)=N2)cc1	none
CCCC(=O)Nc1nc2ccc3nc(C)sc3c2s1	none
Cc1ccc(-n2c(-c3c(-c4ccccc4)noc3C)n[nH]c2=S)cc1	PHOSPHO1 inh 85.1
O=C1C2=C(SCCS2)C(=O)N1CCCO	MLLE-PAM2 inh 58, eIF4H FP inh 101, PABP polyA inh 111
Cc1ccc(CNC(=O)CCSCc2cccc(F)c2)cc1	none
Clc1ccc(-c2nnc(CSc3nnc(-c4cccs4)o3)o2)cc1	CRFBP-R2 block 54
O=C1NC[C@H](Cc2ccccc2)N(CC2CCN(CCc3ccc(-c4ccccc4)cc3)CC2)C1=O	none (no result: eIF4H FP inh, PABP polyA inh, PHOSPHO1 inh)
CN1C(=O)c2cccc(NCCCN3C(=O)c4ccccc4C3=O)c2C1=O	eIF4H FP inh 66, PABP polyA inh 94
CC(=O)Nc1ccc(S(=O)(=O)NCCc2cc3ccc(C)c(C)c3[nH]c2=O)cc1	PHOSPHO1 inh 62.6
O=c1nc(/C=C/c2ccc(-c3ccc(F)cc3)o2)cc(C(F)(F)F)[nH]1	PABP polyA inh 121 (no result: CRFBP-R2 block, MLLE-PAM2 inh)
O=C(COC(=O)c1ccncc1)Nc1cc(S(=O)(=O)N2CCOCC2)ccc1Cl	CRFBP-R2 block 67 (no result: eIF4H FP inh, PABP polyA inh, PHOSPHO1 inh)
O=C(Nc1cccc2ccccc12)c1csc([C@@H]2O[C@H](CO)[C@H](O)[C@H](O)[C@H]2O)n1	none (no result: CRFBP-R2 block, eIF4H FP inh, PABP polyA inh, PHOSPHO1 inh)
CCn1c(=O)cc(SCC(=O)N2CCOCC2)c2ccccc21	none
C=CCN1C(c2ccccc2)=CS/C1=C(/C#N)c1nnc(N2CCOCC2)n1-c1ccccc1	none
CCc1nnc(NC(=S)Nc2ccccc2)s1	CRFBP-R2 block 57
COc1ccc(SCC(=O)Nc2ccccc2Cl)cc1	CRFBP-R2 block 80
Cc1cccn2c(=O)c3cc(C#N)c(=NC(=O)c4ccncc4)n(CCCOC(C)C)c3nc12	eIF4H FP inh 75, PABP polyA inh 63, PHOSPHO1 inh 96
CCC(C(=O)OCC(=O)Nc1cc(OC)ccc1OC)c1ccccc1 (stereo not drawn)	PABP polyA inh 50
COc1ccccc1-n1c(N)c(C(N)=O)sc1=S	MLLE-PAM2 inh 41.4
CCn1nccc1NC(=O)c1ccc2sc([C@@H]3O[C@H](CO)[C@H](O)[C@H](O)[C@H]3O)nc2c1	none (no result: CRFBP-R2 block, eIF4H FP inh, PABP polyA inh, PHOSPHO1 inh)
